For assay [1], the target named is Luciferin 4-monooxygenase (Photinus pyralis) (UniProt P08659). The assay is described as follows: Biochemical firefly luciferase enzyme assay for NPC (AID 624030).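 Note: purified P. pyralis luciferase at 10 nM with luciferin and ATP substrate; nearly all actives have a fitted effect of over 70% in size.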 In outline: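 Purified P. pyralis luciferase at 10 nM in 50 mM Tris Acetate (final), luminescence read within 5 minutes of enzyme addition to compounds. Activity normalised to PTC124 versus DMSO; concentration-response curves classed by r2, magnitude and activity.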
Luciferin 4-monooxygenase (Photinus pyralis), sequence (P08659 whole entry, looked up): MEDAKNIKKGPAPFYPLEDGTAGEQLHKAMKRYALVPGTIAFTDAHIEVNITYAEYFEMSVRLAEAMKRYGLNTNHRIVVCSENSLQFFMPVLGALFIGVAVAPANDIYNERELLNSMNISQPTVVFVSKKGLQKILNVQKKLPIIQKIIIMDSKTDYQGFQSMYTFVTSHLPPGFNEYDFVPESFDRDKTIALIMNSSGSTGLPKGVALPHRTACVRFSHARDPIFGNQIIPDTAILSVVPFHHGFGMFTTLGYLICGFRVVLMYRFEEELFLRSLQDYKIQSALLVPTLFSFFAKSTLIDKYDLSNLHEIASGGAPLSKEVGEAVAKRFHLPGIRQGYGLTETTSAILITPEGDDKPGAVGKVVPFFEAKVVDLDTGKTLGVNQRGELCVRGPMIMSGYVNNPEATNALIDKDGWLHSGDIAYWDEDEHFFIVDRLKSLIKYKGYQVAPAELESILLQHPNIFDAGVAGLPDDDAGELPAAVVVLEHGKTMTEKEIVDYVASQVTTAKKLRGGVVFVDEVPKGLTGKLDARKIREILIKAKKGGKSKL

The test system of another assay is CP215. The assay is described as follows: qHTS profiling for inhibitors of Plasmodium falciparum proliferation (AID 504749). Note: nearly all actives have a fitted effect of over 60% in size. Note: potency is the fitted concentration of half-maximal effect. The note with it: P. falciparum in erythrocytes, SYBR Green DNA, 72 h; series mostly up to 28.7 µM. Summed up:
(§1)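 Each compound contacts P. falciparum-infected red blood cells for 72 h at 37 C; lysis buffer (Tris, EDTA, saponin, Triton X, SYBR Green I) is added and fluorescence measured next morning; values normalized to controls.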
Background: Quantitative high-throughput screening tests each substance at several concentrations.

For a further assay, the system named is CP260. Described as above. The note with it: P. falciparum in erythrocytes, SYBR Green DNA, 72 h; series mostly up to 28.7 µM. Summed up:
as §1

The next assay relates to CP266. The description is as above. The note with it: P. falciparum in erythrocytes, SYBR Green DNA, 72 h; series mostly up to 28.7 µM. In outline:
as §1

A further assay has as its system CP268. The assay is described as above. The note with it: P. falciparum in erythrocytes, SYBR Green DNA, 72 h; series mostly up to 28.7 µM. In outline: as §1
In a further assay the test system is CP291. The description is as above. The note with it: P. falciparum in erythrocytes, SYBR Green DNA, 72 h; series mostly up to 28.7 µM. In outline: as §1
The next assay concerns CP297. The assay is described as above. The note with it: P. falciparum in erythrocytes, SYBR Green DNA, 72 h; series mostly up to 28.7 µM. In outline: as §1
The next assay concerns CP305. Described as above. Conditions: P. falciparum in erythrocytes, SYBR Green DNA, 72 h; series mostly up to 28.7 µM. Summed up: as §1
Another assay has as its system CP335. The description is as above. The note with it: P. falciparum in erythrocytes, SYBR Green DNA, 72 h; series mostly up to 28.7 µM. In outline: as §1
A further assay deals with DIV14. The assay is described as above. Conditions: P. falciparum in erythrocytes, SYBR Green DNA, 72 h; series mostly up to 28.7 µM. In outline:
as §1

The subject of the next assay is DIV17. Described as above. The note with it: P. falciparum in erythrocytes, SYBR Green DNA, 72 h; series mostly up to 28.7 µM. In outline:
as §1

The test system of the next assay is FAB9. The description is as above. Conditions: P. falciparum in erythrocytes, SYBR Green DNA, 72 h; series mostly up to 28.7 µM. Summed up:
as §1

For the next assay, the system named is GB4. The description is as above. Conditions: P. falciparum in erythrocytes, SYBR Green DNA, 72 h; series mostly up to 28.7 µM. In outline:
as §1

The test system of another assay is HB3. The description is as above. Conditions: P. falciparum in erythrocytes, SYBR Green DNA, 72 h; series mostly up to 28.7 µM. In outline:
as §1

The next assay relates to ICS. The assay is described as above. The note with it: P. falciparum in erythrocytes, SYBR Green DNA, 72 h; series mostly up to 28.7 µM. In outline: as §1
In the next assay the test system is P93_24. The assay is described as above. Conditions: P. falciparum in erythrocytes, SYBR Green DNA, 72 h; series mostly up to 28.7 µM. Summed up:
as §1

For another assay, the system named is PC26. Described as above. Conditions: P. falciparum in erythrocytes, SYBR Green DNA, 72 h; series mostly up to 28.7 µM. In outline:
as §1

The test system of a further assay is TAB109. The description is as above. Conditions: P. falciparum in erythrocytes, SYBR Green DNA, 72 h; series mostly up to 28.7 µM. Summed up:
as §1

In a further assay the test system is JCK. Described as above. Conditions: P. falciparum in erythrocytes, SYBR Green DNA, 72 h; series mostly up to 28.7 µM. In outline:
as §1

The test system of the next assay is PC49. The assay is described as above. The note with it: P. falciparum in erythrocytes, SYBR Green DNA, 72 h; series mostly up to 28.7 µM. In outline:
as §1

Data on six molecules can be found in PubChem BioAssay (NCATS).

The structures appear in SMILES notation. Records with an inconclusive call do not appear. Active and inactive are the calls of the source. Calls come from the whole dose curve; as a rule, active = well fitted inhibition curve with a large enough effect; inconclusive = small, poorly fitted or top-dose-only effect; inactive = flat fitted curve, though single readings scatter.

Turning to `CCCCC(=O)OCC(=O)[C@]1(O)Cc2c(O)c3c(c(O)c2[C@H](OC2CC(NC(=O)C(F)(F)F)C(O)C(C)O2)C1)C(=O)c1c(OC)cccc1C3=O` (stereo not given in full), in assay [1], the Potency entry is “inactive”. The Potency was 4780 nM (active) in the assay on CP215; 2000 nM (active) in the assay with CP260; 1690 nM (active) in the assay with CP266; 5360 nM (active) in the assay with CP268; 4260 nM (active) with CP291; 1510 nM (active) with CP297. Besides, the Potency with CP305 was 4780 nM (active); in the assay with CP335 it was 1510 nM (active); in the assay with DIV14 it was 1690 nM (active); in the assay on DIV17, 1510 nM (active); in the assay on FAB9, 11200 nM (active); in the assay on GB4, 3790 nM (active). Further, the Potency in the assay on HB3 was 2510 nM (active); with ICS, 794 nM (active); with P93_24 it was 2000 nM (active); in the assay with PC26, 1510 nM (active); with TAB109 it was 2000 nM (active).
Take `C=C[C@H]1CN2CCC1C[C@H]2[C@H](O)c1ccnc2ccc(OC)cc12` (stereo not given in full): the Potency result in assay [1] is “inactive”. For the same molecule, the Potency with CP215 is 1200 nM (active); in the assay with CP260 it was 708 nM (active); in the assay on CP266 it was 1900 nM (active); with CP268, 1510 nM (active); with CP291, 1200 nM (active); in the assay with CP297 it was 1690 nM (active). For the same molecule, the Potency is 1350 nM (active) with CP305; 849 nM (active) with CP335; 757 nM (active) in the assay on DIV14; 757 nM (active) in the assay on DIV17; 794 nM (active) with FAB9; 301 nM (active) in the assay with GB4. In addition, the Potency is 794 nM (active) with HB3; 282 nM (active) with ICS; 10000 nM (active) in the assay with JCK; 1000 nM (active) in the assay on P93_24; 601 nM (active) in the assay on PC26; 1260 nM (active) with PC49. Besides, the Potency with TAB109 is 501 nM (active).
Take `CC1OC(OC2CCC3(C)C(CCC4C3CC(O)C3(C)C(C5=CC(=O)OC5)CCC43O)C2)CC(O)C1OC1CC(O)C(OC2CC(O)C(OC3OC(CO)C(O)C(O)C3O)C(C)O2)C(C)O1` (stereo not given): the Potency entry (in assay [1]; with CP215; with CP260; in the assay with CP266; in the assay with CP268; in the assay with CP291) was “inactive” throughout. In addition, the Potency entry in the assay on CP297, with CP305, in the assay with CP335, in the assay on DIV14, in the assay on DIV17 and in the assay on FAB9 was “inactive” throughout. Besides, the Potency result in the assay on GB4, in the assay with HB3, with ICS, in the assay with JCK, in the assay on P93_24 and in the assay on PC49 was “inactive” throughout. In addition, the Potency result in the assay with TAB109 is “inactive”.
`CCCCCCCCCCCCCCCC(=O)OC[C@H](O)[C@H]1OC[C@@H](O)[C@@H]1O`: the Potency entry (in assay [1]; with CP215; in the assay on CP260; in the assay on CP266; in the assay with CP268; with CP291) was “inactive” each time. For the same molecule, the Potency result in the assay on CP297, with CP305, in the assay on CP335, in the assay with DIV17, with FAB9 and with GB4 was “inactive” throughout. In addition, the Potency result in the assay on HB3, in the assay with ICS, in the assay on JCK, with P93_24, with PC26 and in the assay on PC49 was “inactive” each time.
Take `O=C(O)CC(O)CC(O)/C=C/c1c(C2CC2)nc2ccccc2c1-c1ccc(F)cc1` (stereo not given): the Potency entry (in assay [1]; in the assay on CP215; in the assay with CP260; in the assay with CP266; in the assay on CP268; in the assay with CP291) was “inactive” each time. Also, the Potency entry with CP297, with CP305, in the assay with CP335, with DIV14, in the assay with DIV17 and in the assay on FAB9 was “inactive” throughout. The Potency result in the assay on GB4, in the assay with HB3, in the assay on ICS, in the assay on JCK, in the assay with P93_24 and in the assay on PC26 was “inactive” throughout. Further, the Potency result with PC49 and in the assay on TAB109 was “inactive” throughout.
For the molecule `CC1(C)OC[C@@H]2O[C@@]3(C(=O)O)OC(C)(C)O[C@@H]3[C@@H]2O1`, the Potency entry (in assay [1]; in the assay on CP215; in the assay with CP260; in the assay with CP266; in the assay with CP268; with CP291) was “inactive” in each case. In addition, the Potency result in the assay with CP297, with CP305, with CP335, with DIV14, in the assay with DIV17 and with FAB9 was “inactive” each time. The Potency result in the assay on GB4, in the assay on HB3, in the assay on ICS, in the assay with JCK, in the assay on P93_24 and with PC26 was “inactive” in each case. The Potency result in the assay with PC49 and with TAB109 was “inactive” in each case.
